From the supplement of paper PMC10849652
The full data set covers some 8,800 targets. This sample favours those with a hit. About 0.5% of all pairs of compound and target were hits.

Chain of UniProt Q5MNZ9 (Q5MNZ9 whole entry, looked up): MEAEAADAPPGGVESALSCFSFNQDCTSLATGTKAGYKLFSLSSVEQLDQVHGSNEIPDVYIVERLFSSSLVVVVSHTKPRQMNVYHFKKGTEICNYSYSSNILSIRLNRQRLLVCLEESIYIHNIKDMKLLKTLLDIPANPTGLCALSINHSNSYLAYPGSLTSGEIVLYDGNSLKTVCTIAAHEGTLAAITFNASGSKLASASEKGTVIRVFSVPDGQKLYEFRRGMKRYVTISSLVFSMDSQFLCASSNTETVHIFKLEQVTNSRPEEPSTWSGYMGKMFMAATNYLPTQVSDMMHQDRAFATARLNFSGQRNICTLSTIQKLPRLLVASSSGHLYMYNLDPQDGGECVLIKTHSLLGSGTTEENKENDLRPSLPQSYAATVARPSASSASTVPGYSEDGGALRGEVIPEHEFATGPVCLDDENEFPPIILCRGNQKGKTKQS
Chain of UniProt Q9NUA8 (Q9NUA8 whole entry, looked up): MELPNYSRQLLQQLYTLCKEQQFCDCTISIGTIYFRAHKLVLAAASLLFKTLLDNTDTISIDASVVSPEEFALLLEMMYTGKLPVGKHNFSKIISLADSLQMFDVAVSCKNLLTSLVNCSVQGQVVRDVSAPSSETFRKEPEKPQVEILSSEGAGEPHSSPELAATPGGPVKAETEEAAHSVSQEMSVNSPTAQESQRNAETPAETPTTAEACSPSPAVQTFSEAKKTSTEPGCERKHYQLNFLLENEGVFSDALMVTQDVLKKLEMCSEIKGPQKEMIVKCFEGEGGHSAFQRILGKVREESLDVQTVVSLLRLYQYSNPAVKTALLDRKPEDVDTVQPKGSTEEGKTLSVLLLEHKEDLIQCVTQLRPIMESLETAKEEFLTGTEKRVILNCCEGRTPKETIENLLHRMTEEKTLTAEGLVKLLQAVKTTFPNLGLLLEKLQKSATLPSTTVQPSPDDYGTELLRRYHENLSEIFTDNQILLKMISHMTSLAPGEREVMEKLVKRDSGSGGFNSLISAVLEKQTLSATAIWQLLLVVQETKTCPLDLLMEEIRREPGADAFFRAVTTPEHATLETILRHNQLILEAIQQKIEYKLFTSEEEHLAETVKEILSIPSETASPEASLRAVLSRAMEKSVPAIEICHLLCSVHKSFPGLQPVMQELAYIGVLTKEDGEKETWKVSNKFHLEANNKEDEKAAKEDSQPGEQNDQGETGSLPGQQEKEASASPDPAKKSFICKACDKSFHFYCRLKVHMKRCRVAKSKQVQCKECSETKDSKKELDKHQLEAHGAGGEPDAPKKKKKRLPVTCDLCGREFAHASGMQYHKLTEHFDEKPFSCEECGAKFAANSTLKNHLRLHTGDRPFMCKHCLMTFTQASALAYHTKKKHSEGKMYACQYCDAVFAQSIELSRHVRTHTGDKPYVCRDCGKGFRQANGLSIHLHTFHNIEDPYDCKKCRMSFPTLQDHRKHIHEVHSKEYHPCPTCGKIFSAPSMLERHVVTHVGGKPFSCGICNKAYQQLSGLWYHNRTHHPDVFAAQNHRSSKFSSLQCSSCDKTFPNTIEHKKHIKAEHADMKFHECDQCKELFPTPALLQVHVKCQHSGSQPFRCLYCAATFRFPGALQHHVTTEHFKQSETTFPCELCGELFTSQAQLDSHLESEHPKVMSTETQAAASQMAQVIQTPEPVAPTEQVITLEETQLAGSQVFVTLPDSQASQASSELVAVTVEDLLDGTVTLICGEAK
Chain of UniProt Q6WRX3 (Q6WRX3 whole entry, looked up): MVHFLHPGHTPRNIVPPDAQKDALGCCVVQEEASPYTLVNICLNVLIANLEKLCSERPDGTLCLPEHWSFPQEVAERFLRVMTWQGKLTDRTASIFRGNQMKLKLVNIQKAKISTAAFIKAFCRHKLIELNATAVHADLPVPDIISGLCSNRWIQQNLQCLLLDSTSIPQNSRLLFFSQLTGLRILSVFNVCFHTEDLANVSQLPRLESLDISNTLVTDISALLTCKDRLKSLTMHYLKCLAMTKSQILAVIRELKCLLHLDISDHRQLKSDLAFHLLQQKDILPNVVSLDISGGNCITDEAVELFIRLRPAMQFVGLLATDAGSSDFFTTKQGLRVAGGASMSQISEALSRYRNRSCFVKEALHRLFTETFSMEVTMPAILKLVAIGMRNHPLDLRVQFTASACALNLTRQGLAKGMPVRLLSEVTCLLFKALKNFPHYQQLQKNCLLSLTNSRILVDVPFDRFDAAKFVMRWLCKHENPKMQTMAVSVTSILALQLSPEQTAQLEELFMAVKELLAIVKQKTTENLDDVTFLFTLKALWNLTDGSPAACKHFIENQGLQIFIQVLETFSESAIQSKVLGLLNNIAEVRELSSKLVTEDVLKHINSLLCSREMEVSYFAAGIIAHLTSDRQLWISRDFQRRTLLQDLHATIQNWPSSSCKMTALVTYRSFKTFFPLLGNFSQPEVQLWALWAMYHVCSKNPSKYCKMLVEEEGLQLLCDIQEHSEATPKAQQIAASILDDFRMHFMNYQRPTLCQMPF
Chain of UniProt Q9Y5A6 (Q9Y5A6 whole entry, looked up): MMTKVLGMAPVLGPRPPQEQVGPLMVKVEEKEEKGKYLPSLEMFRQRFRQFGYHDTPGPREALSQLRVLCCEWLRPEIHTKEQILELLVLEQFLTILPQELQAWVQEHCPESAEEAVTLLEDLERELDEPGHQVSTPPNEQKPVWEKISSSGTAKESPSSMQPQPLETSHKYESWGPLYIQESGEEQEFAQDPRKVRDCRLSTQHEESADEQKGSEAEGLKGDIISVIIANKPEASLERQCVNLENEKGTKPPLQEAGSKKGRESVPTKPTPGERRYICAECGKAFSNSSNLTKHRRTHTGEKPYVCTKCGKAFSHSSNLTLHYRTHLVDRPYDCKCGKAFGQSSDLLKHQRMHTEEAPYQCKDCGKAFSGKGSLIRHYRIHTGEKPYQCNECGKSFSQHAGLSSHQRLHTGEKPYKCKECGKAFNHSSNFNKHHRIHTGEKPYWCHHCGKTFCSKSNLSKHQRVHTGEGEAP
Chain of UniProt Q9Y6I7 (Q9Y6I7 whole entry, looked up): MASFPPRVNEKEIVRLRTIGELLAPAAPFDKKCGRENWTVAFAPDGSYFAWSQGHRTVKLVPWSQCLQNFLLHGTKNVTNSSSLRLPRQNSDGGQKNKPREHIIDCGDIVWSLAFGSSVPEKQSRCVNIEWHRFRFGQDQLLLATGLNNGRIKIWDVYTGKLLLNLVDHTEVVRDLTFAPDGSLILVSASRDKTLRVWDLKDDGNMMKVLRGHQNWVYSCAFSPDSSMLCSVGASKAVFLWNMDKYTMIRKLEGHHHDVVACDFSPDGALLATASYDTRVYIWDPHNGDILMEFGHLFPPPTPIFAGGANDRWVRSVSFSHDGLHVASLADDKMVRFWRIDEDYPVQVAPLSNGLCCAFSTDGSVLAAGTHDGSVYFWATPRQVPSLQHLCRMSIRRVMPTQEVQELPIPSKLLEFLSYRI

What follows are targets tested with c1ccc([C@@H]2C[C@H]2NC2CCNCC2)cc1 (assay: log2 fold change, soluble protein after heating vs DMSO (PISA); higher = thermal stabilisation; K562 lysate, 10 uM; active = over 0.2 and 3.5 SD of the protein, either way, in both replicates (recomputed)).
Summary of the method: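 Values give the log-two fold change in thermal stability against solvent controls, from duplicates. Crude K562 extract at 1 mg/mL protein, made by dounce homogenisation in PBS pH 7.4 with 1 mM MgCl2, was treated with 10 μM compound for 30 min. After 3 min heating across 48°C-58°C, aliquots were pooled, adjusted to 0.5% NP-40 at 4°C and centrifuged at 21,000xg for 90 min. The supernatant was measured by TMTpro 16plex LC-MS/MS with channel sums equalised.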
ZNF598 isoform 3 (UniProt Q86UK7) was tested, and the log2 fold change was 0.025 (inactive). In the case of XPO1 (UniProt O14980), the log2 fold change was 0.023 (inactive). With ZDHHC17 (UniProt Q8IUH5) the log2 fold change was -0.578 (inactive). For ZSCAN21 (UniProt Q9Y5A6), the log2 fold change was -0.074 (inactive). With WIPI2 isoform 6 (UniProt Q9Y4P8) the log2 fold change was -0.073 (inactive). For WSB1 (UniProt Q9Y6I7), the log2 fold change was -0.036 (inactive). For WIPI1 (UniProt Q5MNZ9), the log2 fold change was -0.031 (inactive). ZNF346 (UniProt Q9UL40) was tested, and the log2 fold change was -0.086 (inactive). For YTHDC2 (UniProt Q9H6S0), the log2 fold change was 0.058 (inactive). In the case of WRNIP1 (UniProt Q96S55), the log2 fold change was 0.06 (inactive). ZNF318 (UniProt Q5VUA4) was tested, and the log2 fold change was 0.038 (inactive). UTRN isoform 2 (UniProt P46939) was tested, and the log2 fold change was 0.062 (inactive). For XPO6 (UniProt Q96QU8), the log2 fold change was -0.045 (inactive). For UNC13A (UniProt Q9UPW8), the log2 fold change was -0.966 (inactive). With ZBTB40 (UniProt Q9NUA8) the log2 fold change was -0.432 (active). For VTN (UniProt P04004), the log2 fold change was -0.222 (inactive). For UTP18 (UniProt Q9Y5J1), the log2 fold change was 0.059 (inactive). For VPS11 (UniProt Q9H270), the log2 fold change was 0.029 (inactive). For ZYG11A (UniProt Q6WRX3), the log2 fold change was -0.012 (inactive). ZC3H13 (UniProt Q5T200) was tested, and the log2 fold change was 0.136 (inactive). With ZSWIM8 isoform 4 (UniProt A7E2V4) the log2 fold change was 0.03 (inactive). VPS72 (UniProt Q15906) was tested, and the log2 fold change was -0.035 (inactive). In the case of YWHAQ (UniProt P27348), the log2 fold change was 0.181 (inactive). In the case of UTP3 (UniProt Q9NQZ2), the log2 fold change was 0.018 (inactive). In the case of WAS (UniProt P42768), the log2 fold change was 0.053 (inactive).
